Several values for one entry are separate records, joined by “and”; a condition that tells them apart may be missing. Equal entries are not always repeated.
Legend:
Type in all cases: functional
[1] = molecular target: Solute carrier family 2, facilitated glucose transporter member 1 (Homo sapiens) (UniProt P11166); assay: ST_JUDE_LEISH: Cytotoxicity at 2uM final concentration against transgenic Leishmania Mexicana promastigotes LmGLUT1 that are glucose transport deficient and complemented with the human glucose transporter GLUT1. Activity is measured by DNA content using SYBR green in vitro
Solute carrier family 2, facilitated glucose transporter member 1 (Homo sapiens), sequence (P11166 whole entry): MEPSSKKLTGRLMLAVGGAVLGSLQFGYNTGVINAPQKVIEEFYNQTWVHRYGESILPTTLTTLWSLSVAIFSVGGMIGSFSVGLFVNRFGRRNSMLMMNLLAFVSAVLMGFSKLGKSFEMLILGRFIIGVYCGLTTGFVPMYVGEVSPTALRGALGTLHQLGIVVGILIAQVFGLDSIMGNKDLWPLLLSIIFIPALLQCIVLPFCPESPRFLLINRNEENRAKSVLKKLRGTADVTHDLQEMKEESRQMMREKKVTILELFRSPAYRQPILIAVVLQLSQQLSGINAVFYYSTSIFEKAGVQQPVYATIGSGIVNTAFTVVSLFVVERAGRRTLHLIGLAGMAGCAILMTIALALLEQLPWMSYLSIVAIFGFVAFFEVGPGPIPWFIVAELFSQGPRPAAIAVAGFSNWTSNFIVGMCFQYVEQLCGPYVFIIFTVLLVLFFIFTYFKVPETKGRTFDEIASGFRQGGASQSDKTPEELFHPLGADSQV

[2] = molecular target: Hexose transporter 1 (Plasmodium falciparum) (UniProt O97467); assay: ST_JUDE_LEISH: Cytotoxicity at 2uM final concentration against transgenic Leishmania Mexicana promastigotes LmPfHT that are glucose transport deficient and complemented with the Plasmodium falciparum hexose transporter. Activity is measured by DNA content using SYBR green in vitro
[3] = molecular target: Glucose transporter (Leishmania mexicana) (UniProt O61059); assay: ST_JUDE_LEISH: Cytotoxicity at 2uM final concentration against transgenic Leishmania Mexicana promastigotes LmGT2 that are glucose transport deficient and complemented with the L. Mexicana glucose transporter 2. Activity is measured by DNA content using SYBR green in vitro

Row | Structure (SMILES) | inhibition [1] | inhibition [2] | inhibition [3]
1 | O=C(NCCCCN1CCN(c2ccc3c(c2)CCC3)CC1)c1ccc(NC(=O)c2ccc(Cl)cc2)cc1 | 55.3% | 38.1% | 24.9%
2 | CCC[C@@H]([C@@H](CC1CCCCC1)C(=O)N[C@H](C(=O)Nc1nccs1)C(C)(C)SC)N(O)C=O | 9.33% | 8.98% | 8.5%
3 | COc1ccc2nccc([C@@H](O)CN3CCC(NCCc4c[nH]c5ccccc45)CC3)c2c1 | 9.59% | 11% | 7.8%
4 | CC[C@@H]([C@@H](Cc1cc2ccccc2s1)C(=O)N[C@@H](CCCCNC(=O)OCc1ccccc1)C(=O)Nc1ccccn1)N(O)C=O | 5.52% | 4.31% | 3.75%
5 | CN1C(=CC(=O)NC(=O)c2ccccc2)C(C)(C)c2ccccc21 | 0.52% | 0.41% | 0.4%
6 | C=C[C@H]1CN2CC[C@H]1C[C@H]2[C@H](O)c1ccnc2ccc(OC)cc12 | 7.23% and -4.42% and 0.77% | 6.11% and -3.17% and 2.26% | -0.01% and 5.72% and -2.15%
7 | O=C(NC1CCN(Cc2ccccc2)CC1)c1ccc(-c2nc3cc(Cl)c(Cl)cc3[nH]2)c(F)c1 | 10.3% | 9.26% | 9.86%
8 | COc1ccc2nc3cc(Cl)ccc3c(NCc3ccccc3)c2c1 | 2.39% | 2.92% | -0.49%
9 | O=C(N[C@H](Cc1ccc(Cl)cc1)C(=O)N1CCN(c2ccnc3cc(Cl)ccc23)CC1)[C@H]1Cc2ccccc2CN1 | 0.9% | -0.43% | -2.58%
10 | CCOc1ccc(-c2nonc2NC(=O)c2ccc(Cl)cc2)cc1OCC | 4.45% | 4.43% | 4.61%
11 | O=C(N[C@H]1CCN(Cc2ccc(OCCN3CCCC3)c(Cl)c2)C1)c1ccc(Cl)c(Cl)c1 | 8.03% | 16.6% | 6.8%
12 | COc1ccc2[nH]cc(C3CCN(CCCCNC(=O)c4ccc(NC(=O)c5ccc(Cl)cc5)cc4)CC3)c2c1 | 4.59% | 4.04% | 5.72%
13 | O=c1[nH]c2c(cc1CNC1CCCCC1)c(-c1cccc(F)c1)nn2-c1ccccc1 | 1.69% | 0.38% | -3.71%
14 | Oc1c(CN2CCCC(C(F)(F)F)C2)cc(Cl)c2ccccc12 (stereo not given) | 1.85% | 2.27% | 3.06%
15 | CCN(CC)CCN(Cc1ccc(-c2ccc(C(F)(F)F)cc2)cc1)C(=O)Cn1c(CCc2ccc(F)cc2)nc(=O)c2sccc21 | 2.57% | 1.22% | 2.92%
16 | O=C(Nc1cccc(-c2cccc(-c3nc4cc(F)ccc4[nH]3)c2)c1)Nc1ccc(F)c(F)c1F | 7.82% | 7.26% | 7.83%
17 | Cc1cccc(C)c1N1CCN(C2CCC(NC(=O)c3cc4ccccc4[nH]3)CC2)CC1 (stereo not given) | 1.58% | -0.69% | -0.14%
18 | COc1ccc([N+](=O)[O-])cc1N(Cc1ccccc1-c1ccccc1)S(=O)(=O)c1ccc(C(F)(F)F)cc1[N+](=O)[O-] | 8.36% | 5.46% | -1.25%

Row | Structure (SMILES) | inhibition [1] | inhibition [2] | inhibition [3]
19 | COc1ccc(CNCc2cccc(-c3ccc(-c4nc5ccccc5[nH]4)cc3)c2)cc1 | 3.35% | 1.89% | 3.52%
20 | CS(=O)(=O)NCCCNCc1ccc(-c2cccc(-c3nc4cc(F)ccc4[nH]3)c2)cc1 | -2.11% | 0.22% | -0.29%
21 | Fc1cc(Cl)ccc1Nc1ccnc2cc(-c3ccc(CN4CCNCC4)o3)ccc12 | 1.02% | 1.16% | 1.34%
22 | CCCCSc1nc2c(c(=O)n1Cc1ccco1)C1(CCCCC1)Cc1ccccc1-2 | 0.71% | 1.36% | 1.89%
23 | CCCS(=O)(=O)c1nc(S(=O)(=O)c2ccc(Cl)cc2)c(N2CCCCC2)s1 | 0.14% | 0.19% | -1.01%
24 | O=C(Nc1ccccc1)N1CCC(CN2CCOC(c3ccccc3)(c3ccccc3)C2)CC1 | 7.91% | 4.78% | 7.57%
25 | O=C(c1cc2ccccc2o1)N1CCc2cc3nccc(N4CCN5CCC[C@H]5C4)c3cc21 | 3.95% | 4.36% | 6.35%
26 | Cc1cc(C(=O)OCC(N)=O)c(C)n1-c1ccc(F)cc1 | -0.25% | 6.13% | 3.07%
27 | CC(C)c1ccc(NC(=O)c2ccc(CN3CCCN(Cc4cccc(Cl)c4)CC3)cc2)cc1 | 0.69% | 1.46% | 1.59%
28 | O=C(NCCN1CCCCC1)c1ccc(CNC(=O)c2ccc(O)c(-c3cccc(C(F)(F)F)c3)c2)cc1 | 4.42% | 3.09% | 3.27%
29 | CN1CCCN(Cc2ccc(-c3ccc(NC(=O)c4cccc(C#N)c4)cc3)cc2)CC1 | 2.3% | 0.34% | 0.78%
30 | CCCCCCP(=O)(COc1ccc(CCN(CC(O)COc2cccc3[nH]c(C(N)=O)cc23)CC(O)COc2cccc3[nH]c(C(N)=O)cc23)cc1)OCCCC (stereo not given) | 8.37% | 8.1% | 6.45%
31 | COC(=O)c1ccc2nc(-c3cc(OC)c(O)c(C(=O)NC4CCN(Cc5ccccc5)CC4)c3)[nH]c2c1 | 8.4% | 5.32% | 7.01%
32 | CCc1nc(N)nc(N)c1-c1ccc(F)cc1 | 6.27% | 4.73% | 5.14%
33 | Nc1nc(-c2ccc3c(Nc4ccc(F)c(Cl)c4)ccnc3c2)cs1 | 3.22% | 4.08% | 3.86%
34 | FC(F)(F)c1ccc(-c2ccc(CNC3CCN(CCN4CCOCC4)CC3)cc2)cc1 | 1.09% | 0.81% | 3.26%
35 | Fc1ccc(CNc2nc(-c3ccc(F)c(C(F)(F)F)c3)n(-c3cccc(C(F)(F)F)c3)n2)cc1 | 4.39% | 5.8% | 3.42%

— ChEMBL document CHEMBL3433997, “St. Jude Leishmania screening dataset” (2016)
